Source: the supplement of paper PMC4166925
± gives the standard deviation of the averaged measurements. Whole data set: some 33,000 sequences, median “E-score (dimensionless, -0.5 to 0.5)” near -0.046, cut for the highest 2% near 0.36. Only a selection was taken, and the highest values are over-represented in it overall.

tested on: T1, SpTbr T-box DNA-binding domain (GST fusion); experiment: PBM E-score of 8-mer (E-score (dimensionless, -0.5 to 0.5)); Tbr is Tbrain of the sea star Patiria miniata (Pm) or the sea urchin Strongylocentrotus purpuratus (Sp); higher = stronger binding preference; conditions: the construct has about 5 more residues each side
T1 sequence: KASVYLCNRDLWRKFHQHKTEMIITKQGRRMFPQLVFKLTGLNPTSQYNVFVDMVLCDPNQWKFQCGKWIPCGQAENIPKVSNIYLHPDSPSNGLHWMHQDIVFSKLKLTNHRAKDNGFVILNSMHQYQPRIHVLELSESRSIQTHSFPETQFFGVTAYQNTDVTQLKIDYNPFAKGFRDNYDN
In short: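 Primer extension turned Universal Agilent oligonucleotide arrays double-stranded. They were incubated with 200 nM protein in PBS (pH 7.5); the protein was a GST-fused Tbr T-box DNA-binding domain expressed in BL21 E. coli at 20 °C and purified on glutathione. Every ungapped 8-mer was scored from the scanned, quantified probe intensities, and the Universal PBM Analysis Suite gave each an enrichment E-score averaged over duplicate arrays.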

Sequence	PBM E-score of 8-mer
ACACCTGA	0.4627 ± 0.0023
AACGTTAT	0.0135 ± 0.06
CTTTCACA	0.44384 ± 0.0002
GGTGCGGA	0.404 ± 0.023
ACGGTGTG	0.3578 ± 0.0014
ACGCGAAA	0.138 ± 0.018
CTCTGGGA	0.00265 ± 0.049
GTGCGTGA	0.316 ± 0.057
CACAGCGC	0.0949 ± 0.014
GCCACGAA	0.00399 ± 0.009
ATTGACAA	0.298 ± 0.026
ACACTTCC	0.417 ± 0.016
CGTGCCAA	0.306 ± 0.03
CAACCCTG	0.014 ± 0.024
GACCTCTA	-0.234 ± 0.033
AGGGCTGG	-0.253 ± 0.011
ACACCTTG	0.4831 ± 0.0013
CGGCGCGA	0.3178 ± 0.00058
GCTTAGGA	-0.107 ± 0.059
CTGTGTTA	0.195 ± 0.079
AACACCGT	0.243 ± 0.091
AGGTCTTA	-0.0667 ± 0.12
CGTAGGAA	-0.00351 ± 0.079
GATTCACC	-0.0546 ± 0.0018
GATTCAGA	-0.233 ± 0.061

Sequence	PBM E-score of 8-mer
GGGGTACC	-0.1738 ± 0.00025
CAGCGCAA	-0.0911 ± 0.0026
CAGAATGC	0.0116 ± 0.023
CATGAGTC	-0.08024 ± 0.00076
CGAGGGTA	-0.211 ± 0.033
ACACAGAA	-0.134 ± 0.016
ACTTCACA	0.357 ± 0.02
CTTACGCC	0.177 ± 0.0022
AGCAAAGC	-0.0455 ± 0.048
ACGCAGGC	-0.149 ± 0.011
CACCGATC	0.154 ± 0.014
GAACCTGC	-0.126 ± 0.13
GCTTGCGA	0.16 ± 0.0045
TAGACCCA	-0.101 ± 0.067
GTCGACAC	0.394 ± 0.018
AAAGTGTG	0.441 ± 0.0064
GCTCCTAC	0.0646 ± 0.0047
ACACTCTC	0.3695 ± 0.0036
AGGCGTGG	0.321 ± 0.044
GAAGGTGA	0.348 ± 0.035
GCAAACCC	-0.0464 ± 0.01
CGGTTATA	-0.00559 ± 0.033
AGCACCGG	-0.0409 ± 0.027
ACTTTTGA	-0.0941 ± 0.084
TCGTATCA	0.129 ± 0.031

Sequence	PBM E-score of 8-mer
GTGCGAGA	0.42 ± 0.0079
ACTCTCTC	0.0136 ± 0.068
CCTCGTAC	-0.22 ± 0.0077
ATTGTGAA	0.317 ± 0.067
AAGCGCGC	0.0762 ± 0.0076
ACACACCT	0.44741 ± 0.0002
CGTGAGCA	0.105 ± 0.039
CGCGTGAG	0.313 ± 0.0063
CTCACCGC	0.0406 ± 0.0049
CAAGGTGC	0.421 ± 0.0087
CCGTTCAG	-0.113 ± 0.032
ACGTGAGA	0.3312 ± 0.0033
GAGGTGCA	0.338 ± 0.032
CACAGGTC	0.198 ± 0.045
CAACACGC	0.203 ± 0.0098
CGTAAGTA	0.169 ± 0.0079
CAAGCTAC	-0.147 ± 0.014
GAAGGTGC	0.41 ± 0.019
CTGCTAAC	0.321 ± 0.029
ATCACATA	0.251 ± 0.055
AACACAGC	0.115 ± 0.086
CCCGACAC	0.367 ± 0.017
CGCGAACC	0.375 ± 0.013
GCAGCGAA	0.104 ± 0.068
GACCTCAC	0.137 ± 0.049

Sequence	PBM E-score of 8-mer
CTCTGACA	0.233 ± 0.019
ATCCACAC	0.357 ± 0.0097
AAGGGTAG	-0.0117 ± 0.11
CCGGTGAG	0.089 ± 0.024
AACCACTG	-0.317 ± 0.011
GCGCGATA	0.288 ± 0.014
AACCTTAG	-0.144 ± 0.086
AAACCTTG	-0.17 ± 0.045
TCATTGAA	-0.129 ± 0.0043
GGTGTTAC	0.4612 ± 0.0021
CGGCGTGC	0.00958 ± 0.15
CCTGACCC	-0.133 ± 0.084
ACGTCCTA	-0.17 ± 0.032
AGCTGTGC	0.214 ± 0.041
CAGATGCG	-0.139 ± 0.019
CCATGGAG	-0.231 ± 0.015
TACCACGA	-0.00786 ± 0.00088
AGTGTGAT	0.4721 ± 0.0012
TACCTATA	-0.192 ± 0.0052
GAAGTAAA	-0.281 ± 0.027
TAGTGCAA	0.247 ± 0.024
AACACCCA	0.293 ± 0.035
AACTGTGC	-0.0399 ± 0.045
AGTGTCGG	0.36 ± 0.015
CAAAGGTC	-0.105 ± 0.028

Sequence	PBM E-score of 8-mer
GAGTGTGA	0.478 ± 0.0052
ACACATAG	0.306 ± 0.018
CACACCGC	0.332 ± 0.037
TAGTGTGA	0.453 ± 0.011
CCCCTCCG	0.119 ± 0.066
AGACACCA	0.251 ± 0.032
ACAAAGCC	-0.0854 ± 0.036
TATTCTCA	0.264 ± 0.061
CTTTTCGA	-0.087 ± 0.018
AGACTCGA	-0.158 ± 0.006
GATATGCA	0.00558 ± 0.032
ACACTTAA	0.336 ± 0.027
ACACATCC	0.388 ± 0.024
ACTTCAAT	-0.0527 ± 0.032
GCCCAAGC	-0.24 ± 0.0088
CACCTGCC	0.3954 ± 0.00044
AGGCGTCA	0.41 ± 0.005
CGTTGTTA	0.142 ± 0.034
GTTGACCA	0.142 ± 0.036
CCAAATAA	-0.267 ± 0.079
ATGTGACA	0.409 ± 0.0051
CACTTGTC	0.375 ± 0.012
AAATGTGG	0.114 ± 0.01
AACACCTA	0.4609 ± 0.0024
AAGTGAAG	0.13 ± 0.049

Sequence	PBM E-score of 8-mer
AGTGTTAC	0.3741 ± 0.0036
GACCCGTA	-0.0138 ± 0.012
TCACGCCA	0.403 ± 0.0053
AGCTATTG	-0.0351 ± 0.028
GCAGGTGA	0.414 ± 0.011
ACGGCTCA	-0.0392 ± 0.022
ACCAGCTA	-0.0508 ± 0.0037
CTCCCTTC	-0.214 ± 0.037
CGCACATC	0.338 ± 0.022
AGACTGCG	0.0627 ± 0.0045
CTCGGGAC	-0.118 ± 0.062
ATGTGCCC	-0.0447 ± 0.038
CACCTATG	0.427 ± 0.011
AGTTGTGA	0.407 ± 0.0049
AACGCCTC	0.35 ± 0.0088
CTAATAGC	0.0334 ± 0.069
ATCACATC	0.109 ± 0.02
AAGGATTA	-0.152 ± 0.047
ACCGTCAT	0.0989 ± 0.0085
ACGAGCTA	-0.118 ± 0.015
ACTAAGCC	-0.223 ± 0.02
CCAATTTC	0.0768 ± 0.033
ACTGTCAC	0.35403 ± 0.00029
CTCGCAGA	0.0495 ± 0.024
GCCTAAGC	-0.159 ± 0.006

Sequence	PBM E-score of 8-mer
ACGAGAAC	0.186 ± 0.0072
GGTTAACA	0.287 ± 0.012
AGTTGTGG	0.164 ± 0.06
ATAACCGA	-0.206 ± 0.066
ACTAGGAT	-0.2518 ± 0.0023
CTGCCAAC	0.0901 ± 0.035
CGTGTGTA	0.096 ± 0.044
CGCGTCAA	0.313 ± 0.006
GCCGCGAA	0.343 ± 0.0045
GTCGCAGA	-0.0708 ± 0.1
AACCTTCG	-0.0878 ± 0.018
CAGCGCAG	-0.14 ± 0.069
GGCGTCAC	0.373 ± 0.024
GCAACAAC	0.0625 ± 0.016
ATCGCAAG	0.177 ± 0.03
AGTGCCAA	0.359 ± 0.0081
AGCACCGA	-0.094 ± 0.013
CAGGTGGC	0.323 ± 0.0069
AGCAAAAG	-0.191 ± 0.046
AAGTAGAA	0.0466 ± 0.046
AAGTGACG	0.4 ± 0.0071
ACACCCCT	0.385 ± 0.013
CTATGAGC	-0.1 ± 0.02
